# According to PubChem BioAssay (NCATS):
# Results filed as inconclusive are left out. Activity calls are given as the source filed them. The call rests on the fitted dose curve. Where a SMILES comes first, the peptide text is derived from it.
# Target: Cytochrome P450 1A2 (Homo sapiens) (UniProt P05177)
# Assay: p450-cyp1a2 (AID 410);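 on activity change, negative = inhibition: -100% = full effect of reference inhibitor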
# Conditions: recombinant CYP1A2, luciferin-ME demethylation, luminescence; series mostly up to 57 µM; activity change, negative = inhibition: at the top concentration
# Experimental: The P450 gene superfamily is involved in metabolism and the clearance of xenobiotics. This assay used human CYP1A2 to measure the demethylation of luciferin 6' methyl ether (Luciferin-ME; Promega-Glo) to luciferin. The luciferin is then measured by luminescence after the addition of a luciferase detection regeant. Luciferin-ME concentration in the assay was equal to its Km for CYP1A2.
# NCGC Assay Protocol Summary:
# Two uL of enzyme and substrate mix (final concentrations: 20nM CYP1A2, 100uM Luciferin-ME, 100mM KPO4) were dispensed into a white, solid bottom 1536-well microtiter plate. 23nL of compound was transferred by a pin tool. The plate was incubated at room temperature for 10 min. Two uL of an NADPH regeneration solution (Promega supplied reagent) was dispensed and the reaction was allowed to continue for 60 min at room temperature. Then the reaction was stopped by reconstituted detection reagent. After another 20 min of incubation the plate was read on the ViewLux (Perkin Elmer) at 60 sec exposure and 2x2 binning. This protocol was carried out with Promega-Glo reagents and further information can be found at http://www.promega.com/tbs/tb325/tb325.pdf. Data were normalized to the to AC100 inhibition (57 uM furafylline).
# Potency means the concentration at half of the fitted maximal effect.
# Cytochrome P450 1A2 (Homo sapiens), sequence (P05177 whole entry, looked up): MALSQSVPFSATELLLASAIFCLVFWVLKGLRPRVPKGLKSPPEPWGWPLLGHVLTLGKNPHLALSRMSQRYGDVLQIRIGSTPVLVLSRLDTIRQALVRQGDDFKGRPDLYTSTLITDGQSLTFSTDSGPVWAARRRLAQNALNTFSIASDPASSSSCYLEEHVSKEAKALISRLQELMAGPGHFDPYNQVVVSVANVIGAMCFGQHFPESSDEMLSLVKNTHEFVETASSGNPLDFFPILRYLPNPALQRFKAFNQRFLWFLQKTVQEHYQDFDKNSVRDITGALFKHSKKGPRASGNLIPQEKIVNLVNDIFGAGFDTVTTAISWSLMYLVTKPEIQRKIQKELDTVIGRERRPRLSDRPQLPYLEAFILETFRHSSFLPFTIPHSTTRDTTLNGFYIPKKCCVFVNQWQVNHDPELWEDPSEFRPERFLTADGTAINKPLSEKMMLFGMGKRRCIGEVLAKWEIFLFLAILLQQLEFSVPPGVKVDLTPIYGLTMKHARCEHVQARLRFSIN
SMILES,"activity change, negative = inhibition",Potency
CC(C)C[C@@H](CC(=O)N[C@@H](CCCN)CC(=O)N[C@@H]1CCNC[C@H]1C(=O)N[C@H](CC(=O)N[C@@H](CCC(=O)O)CC(=O)O)Cc1c[nH]c2ccccc12)NC(=O)[C@@H]1CCCC[C@H]1N,-20.7% (inactive),
COC(=O)[C@@]1(Cc2ccc(F)cc2)[C@H]2c3cc(C(=O)N4CCCC4)n(Cc4ccc(OC(F)(F)F)cc4)c3C[C@H]2CN1C(=O)c1ccccc1,-20.5% (inactive),
CCC/C=C(\CCC)C(NC(=O)c1ccc(C(=O)OC)cc1)c1ccc(C(=O)OC)cc1 (stereo not given),-19.3% (inactive),
COc1ccccc1C[C@@H](Cc1nc2ccccc2[nH]1)c1nc2ccccc2[nH]1,,10 µM (active)
CC(=O)O[C@]12CC[N@+]3(C)CCCC[C@@H]3[C-]1Nc1ccccc12,-11% [at 11.4 µM] (inactive),
COc1cc2c(cc1OC)C(=O)N(C)CC2,,2 µM (active)
COC(=O)[C@@]1(Cc2ccc(OC)cc2)[C@@H]2[C@@H](CC(=O)[C@H]2CC(=O)C(=O)N2CCCC2)CN1C(=O)c1ccccc1,-20.3% (inactive),
Clc1ccc(CO[C@@H](Cn2ccnc2)c2ccc(Cl)cc2Cl)cc1,,0.1 µM (active)
N[C@@H](Cc1c[nH]c2ccccc12)C(=O)NCC(=O)O (H-Trp-Gly-OH),-1.2% (inactive),
O[C@@H]1CC[C@H]2Cc3ccccc3N=C21,,15.8 µM (active)
COC(=O)c1ccc(C(NC(=O)c2ccccc2)[C@]2(C)C[C@H]2C2CCCCC2)cc1 (stereo not given in full),-1.8% (inactive),
COc1cc2nc3c(c([Si](C)(C)C(C)(C)C)c2cc1OC)Cn1c-3cccc1=O,,5.01 µM (active)
CCCC[C@@H]1C[C@H]1C(NC(=O)c1ccccc1)c1ccccc1C(F)(F)F (stereo not given in full),,10 µM (active)
COC(=O)[C@@]1(Cc2ccc(OC)cc2)[C@@H]2C(=CC(=O)[C@H]2CC(=O)C(=O)N(C)C)CN1C(=O)c1ccccc1,1.4% (inactive),
C[C@@H](C(=O)Nc1ccc2ccccc2c1)[C@@H]1C[C@@]1(C)[C@@H](NS(=O)(=O)c1ccc2ccccc2c1)c1ccccc1,,10 µM (active)
C=CCN1CCc2c(cc(O)c(O)c2Br)[C@H](c2ccccc2)C1,,12.6 µM (active)
COCCn1c(C(=O)N2CCCC2)cc2c1C[C@H]1CN(C(=O)c3ccccc3)[C@@](Cc3ccc(F)cc3)(C(=O)OC)[C@@H]21,,31.6 µM (active)
COC(=O)C1(Cc2ccccc2)C=C2C(=C(C(C)C)C(=O)C2C)CN1 (stereo not given),,15.8 µM (active)
C[C@@H](C(=O)NCc1ccccn1)[C@H]1C[C@]1(C)[C@H](NC(=O)OCc1ccccc1)c1ccccc1,,25.1 µM (active)
CC1(C)CCC(C)(C)c2cc(C(=O)Nc3ccc(C(=O)O)cc3)ccc21,,31.6 µM (active)

SMILES,"activity change, negative = inhibition",Potency
COC(=O)C1(C)C=C2C(=C(c3ccccc3)C(=O)C2C)CN1 (stereo not given),,15.8 µM (active)
COC(=O)[C@@]1(Cc2ccc(F)cc2)[C@H]2c3cc(C(=O)N(C)C)n(Cc4ccc(C)o4)c3C[C@H]2CN1C(=O)c1ccccc1,-12.5% (inactive),
COC(=O)[C@H]1C[C@@H]1[C@H](NC(=O)c1cnccn1)c1ccccc1,,15.8 µM (active)
CC(C)C[C@@H](CC(=O)N[C@@H](CCC(=O)O)CC(=O)O)NC(=O)[C@@H]1CCCC[C@H]1NC(=O)C[C@@H](NC(=O)C[C@H](Cc1c[nH]c2ccccc12)NC(=O)[C@@H]1CNCC[C@H]1N)C(C)C,-12.7% (inactive),
COC(=O)[C@@H]1C[C@H]1[C@@H](NC(=O)c1cc(C)nn1C)c1ccccc1,,15.8 µM (active)
O=c1cc(-c2ccccc2O)oc2c1ccc1ccccc12,,0.501 µM (active)
CN1CCc2cc3c(cc2C(=O)Cc2ccc4c(c2C1)OCO4)OCO3,,39.8 µM (active)
CC1CCN(CC[C@@H]2CCCN2S(=O)(=O)c2cccc(O)c2)CC1,-10.4% (inactive),
C[C@@H]1C[C@@]2(C)Oc3ccccc3[C@H]3OC[C@]1(COC(=O)Nc1ccccc1)[C@@H](C)[C@@H]32,,15.8 µM (active)
C[C@@H](C(=O)NCc1ccccn1)[C@@H]1C[C@@]1(C)[C@@H](NC(=O)OCc1ccccc1)c1ccccc1,,20 µM (active)
CCCC[C@@H]1C[C@H]1C(NC(=O)c1cccs1)c1ccc(-c2ccccc2)cc1 (stereo not given in full),,2 µM (active)
CC(C)C[C@@H](CC(=O)N[C@@H](CCC(=O)O)CC(=O)O)NC(=O)[C@@H]1CNCC[C@H]1NC(=O)C[C@H](CCCN)NC(=O)C[C@H](Cc1c[nH]c2ccccc12)NC(=O)[C@@H]1CNCC[C@H]1N,-19% (inactive),
C=C(CO)[C@H]1Cc2c(ccc3c2O[C@H]2COc4cc(OC)c(OC)cc4[C@@H]2C3=O)O1,-5.4% (inactive),
C[C@@H](C(=O)NCc1nc2ccccc2[nH]1)[C@@H]1C[C@@]1(C)[C@@H](NC(=O)OCc1ccccc1)c1ccccc1,,12.6 µM (active)
CC(=O)Oc1cc(OC(C)=O)c2c(=O)cc(-c3ccc(OC(C)=O)c(OC(C)=O)c3)oc2c1,,3.16 µM (active)
CC[C@H]1C2=C3C(CC[C@H]4C(OCc5ccc(F)cc5C(F)(F)F)OC[C@](C)([C@@H]34)N(C(=O)OC(C)(C)C)C2)C(COC)C1COC (stereo not given in full),-11.5% (inactive),
CC(C)[C@@H](CC(=O)N[C@@H]1CCNC[C@H]1C(=O)N[C@H](CC(=O)N[C@@H](CCC(=O)O)CC(=O)O)Cc1c[nH]c2ccccc12)NC(=O)C[C@H](CO)NC(=O)[C@@H]1CNCC[C@H]1N,-11.1% (inactive),
CC1(C)CCC[C@@]2(C)[C@@H]1CC[C@]1(C)OC(=O)C[C@@H]21,-6.2% (inactive),
COc1ccc(-c2oc3cc(OC)c(OC(C)=O)c(OC)c3c(=O)c2OC)cc1OC(C)=O,,12.6 µM (active)
CCN1CCC[C@@H]1CNC(=O)c1c(OC)ccc(I)c1O,,15.8 µM (active)
